# AmpC detergent = qHTS Inhibitors of AmpC Beta-Lactamase (assay with detergent) | 370,000 compounds, 0.041% hits | Potency, µM (doses to about 114 µM), most hits filed as inhibitors | P00811 | AID 485294, 2010 | AmpC hydrolysis of nitrocefin, absorbance 480 nm, 0.01% Triton; also: nearly all actives have a fitted effect of over 25% in size
# Target sequence (P00811 whole entry, looked up): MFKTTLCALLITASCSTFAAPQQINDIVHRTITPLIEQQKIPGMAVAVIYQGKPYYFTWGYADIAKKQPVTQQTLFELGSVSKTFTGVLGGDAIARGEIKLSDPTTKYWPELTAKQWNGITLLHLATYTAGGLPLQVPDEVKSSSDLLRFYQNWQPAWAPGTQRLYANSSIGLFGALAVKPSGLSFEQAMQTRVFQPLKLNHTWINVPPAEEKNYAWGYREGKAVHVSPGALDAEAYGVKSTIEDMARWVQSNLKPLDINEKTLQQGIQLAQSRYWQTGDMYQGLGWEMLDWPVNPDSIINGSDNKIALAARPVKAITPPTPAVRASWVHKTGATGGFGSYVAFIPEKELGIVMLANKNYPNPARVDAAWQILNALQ
#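 20 mM phosphate pH 7.0 + 0.01% (detergent screen) or 0.0001% Triton X-100; 5.3 nM AmpC reagent; cpd preinc 15 min RT; nitrocefin (800 uM stock) to start; A480 q20 s × 4 min; Activity was normalised to no-enzyme and no-compound control wells.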
# Sm TGR inh = qHTS Assay for the Inhibitors of Schistosoma Mansoni Peroxiredoxins | 360,000 compounds, 3% hits | Potency, µM (titrated, usually from 114 µM), most hits filed as inhibitors | Schistosoma mansoni thioredoxin glutathione reductase (TGR), Q962Y6 | purified TGR, DTNB reduction, TNB absorbance 405 nm | AID 485364, 2010; also: nearly all actives have a fitted effect of over 60% in size
#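 TGR 20 nM + NADPH 100 uM (dispensed conc.), cpd preinc 15 min RT; start with NADPH (500 uM addition) then DTNB (15 mM addition). Kinetic TNB absorbance, 405 nm filter. Four-parameter Hill fit across titration.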
# AmpC inh no detg = qHTS Inhibitors of AmpC Beta-Lactamase (assay without detergent); P00811; AmpC nitrocefin hydrolysis, absorbance 480 nm, 0.0001% Triton; Potency, µM (doses to about 57.1 µM), usual class: inhibitors; 330,000 compounds, 0.52% hits; AID 485341, 2010; also: nearly all actives have a fitted effect of over 20% in size
#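 AmpC (5.3 nM in the dispensed reagent) in 20 mM phosphate pH 7.0 with 0.01% (detergent screen) or 0.0001% Triton X-100 was preincubated with compounds for 15 min at room temperature. Nitrocefin was then added from an 800 uM solution, and hydrolysis was followed at 480 nm.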
# A number is an active result; i = inactive; ? = inconclusive; nt = no result given. This is a sample that favours compounds with a hit; in the whole collection about 3.3% have one here. Calls follow the shape of the dose curve; as a rule, active = well fitted curve in the direction sought with a large enough effect; inconclusive = small, poorly fitted or top-dose-only effect, or another doubt; inactive = no such curve, though single readings can be large; an effect the other way counts as inactive or inconclusive.
SMILES,AmpC detergent,Sm TGR inh,AmpC inh no detg
CC(=O)N1CCc2ccc(C(=O)CN3CCN(c4cccc(C)c4C)CC3)cc21,i,?,i
Cc1nc(-n2nc(C)c(CCC(C)C)c2C)sc1C(=O)Nc1ccc(Br)cc1,i,i,nt
Clc1cccc(CSc2nnc(-c3cccnc3)n2Cc2ccco2)c1,i,?,i
CCOC(=O)C1CCN(C(c2cccs2)c2sc3nc(C)nn3c2O)CC1 (configuration not stated),?,i,i
CS(=O)(=O)Nc1cccc(C2=NN(C(=O)c3ccco3)C(c3ccco3)C2)c1 (configuration not stated),i,i,i
COc1ccc(Cn2c(-c3ccco3)nc3oc4ccccc4c(=O)c3c2=O)cc1,i,i,i
CCOCCc1nnc(NC(=O)C(=O)c2cc(C)n(-c3cccc(C)c3)c2C)s1,i,i,nt
COc1ccc(/C=C(/C(=O)c2cccs2)N2C=CC=CC2=C(C#N)C#N)cc1,i,0.282µM,i
Cc1cc(Sc2nnc(N)s2)c2ccccc2n1,i,4µM,i
CCCCn1c(O)c(C(C)=NCCN2CCCCC2)c(=O)[nH]c1=O,i,?,i
CN1CCN(C(=O)C2=C[C@@H](c3ccccc3)C[C@@H](OCCCCO)O2)CC1,i,40µM,i
COc1cc(CN2CCN(CCc3ccccc3)C(CCO)C2)cc(OC)c1 (configuration not stated),i,i,i
COC(=O)C1=C(C)N(Cc2ccco2)C(=O)/C1=C\c1ccc([N+](=O)[O-])cc1,i,7.9µM,i
COc1cccc(CNC(=O)CN2C(=O)CCn3nc(-c4cn(C)c5ccccc45)cc32)c1OC,i,16µM,nt
COc1ccc(C(=O)C2CCCN(C(=O)c3ccccc3C(C)=O)C2)cc1F (configuration not stated),i,39.8µM,i
CCOC(=O)/C=C1\SCC(=O)N1CC(=O)NC(C)c1ccccc1 (configuration not stated),i,i,i
Cc1snc(SCC(=O)c2ccc(Cl)cc2)c1C#N,?,i,i
Cc1cc(S(=O)(=O)NCCc2csc(-c3cccc(F)c3)n2)ccc1F,i,i,nt
COc1ccc(N2C(=O)/C(=C/c3ccc(C)o3)C(=O)NC2=S)cc1,i,1.3µM,i
COc1ccc(-c2noc(CSc3nnc(Cc4ccccc4)n3-c3ccc(F)cc3)n2)cc1,i,i,nt
COc1ccc(CNC(=O)c2cc(-c3ccc(C)c(C)c3)n[nH]2)cc1,i,i,nt
CCOc1ccc(NC(=O)c2cc3cc(C)ccc3n2C)cc1,i,i,nt
COC(=O)Cc1ccc(NC(=S)NCCO)cc1,i,i,i
COc1ccc2cc3cc(C(=O)Nc4ccccc4C)oc3nc2c1,i,i,nt
Cc1cc(C)c(-c2n[nH]c3c2C(c2ccccc2F)N(Cc2ccco2)C3=O)c(O)c1 (configuration not stated),i,i,nt
SMILES,AmpC detergent,Sm TGR inh,AmpC inh no detg
Cc1nc2ccn(Cc3cccnc3)c(=O)c2cc1C(=O)N1CCN(c2ccc(F)cc2)CC1,i,i,nt
Cc1ccccc1CC1(CO)CCCN(Cc2ccccc2Cl)C1 (configuration not stated),?,25µM,i
O=C1NCCCC2c3c(cc(Br)c(O)c3Br)OC12N1CCOCC1 (configuration not stated),i,39.8µM,i
Cc1ccc(/C=[N+](/C)[O-])cc1,?,i,i
COc1ccc(-c2cc(C(=O)NCCc3ccc(OC)c(OC)c3)c3ccccc3n2)cc1,i,i,nt
O=c1nc(Nc2ccccc2)oc2ccccc12,i,i,i
CCc1nc2oc3cc(OC)ccc3c(=O)c2c(=O)n1Cc1ccco1,i,28µM,i
CN(c1ccccc1)S(=O)(=O)c1ccc(C(=O)OCC(=O)NCc2ccco2)cc1,?,25µM,i
COc1cccc(NC(=O)c2nn(-c3ccc(C)cc3)c(=O)n(C)c2=O)c1,i,i,nt
COCCn1c(Sc2nc(C)cs2)nc2c1c(=O)[nH]c(=O)n2C,i,i,0.16µM
COc1ccc(C(=O)Nc2cccc(/C=C(\CCC(=O)O)c3nc4ccccc4s3)c2)cc1,i,i,i
CC(C)(C)[C@@H]1C=C(C(=O)NCc2ccccc2)O[C@H](OCc2ccc(CO)cc2)C1,i,i,i
CCc1ccc(Sc2cc(C(=O)O)c3ccccc3n2)cc1,i,i,nt
O=C1CC(N2CCCc3ccccc32)C(=O)N1c1ccccc1Cl (configuration not stated),i,20µM,i
CCOC(=O)N1CCC(NC(=O)CS(=O)(=O)Cc2nc(-c3cccc(OC)c3)oc2C)CC1,?,i,i

# From PubChem
